Shown is part of a subset that was picked to be rich in hits.
Methyltransferases = Primary Screen for Target Class Profiling of Small Molecule Inhibitors of Methyltransferases. purified enzyme, MTase-Glo SAH luminescence; hits give low values. calls only at 40 µM. hit rate 3.9% among 25,000; call rule not given here
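Each enzyme was assayed with SAM and its substrate. SAH formation detected by MTase-Glo luminescence; single-point 40 uM screen[…].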
Starred values were filed as active, the others as inactive; i = inactive; + = active, no number. % is scaled to controls: 0 for no effect and ±100 for the full control effect.

SMILES | Methyltransferases
O=C(O)c1ccc(OC2OC(CO)C(O)C(O)C2O)cc1 (stereo unspecified) | i
CC(=O)Nc1cccc(-c2ccnc(-c3nnc(C)n3Cc3ccccc3)c2)c1 | i
COc1ccc2c(C)c(C(=O)N3CCCCC3c3cc(C)on3)oc2c1 (stereo unspecified) | i
O=C(Nc1cccc(-c2nnc3n2CCCC3)c1)c1ccccn1 | i
CC1(C(=O)NC2CCCC2)Cn2c(ccc2-c2ccccc2)C(=O)N1Cc1cccc(F)c1 (stereo unspecified) | i
CC12CCC3C1C(c1c(cc(O)c(C(=O)c4ccccc4)c1O)O2)C3(C)C (stereo unspecified) | +
C=C1CCc2occ(C)c2[C@H]2[C@H]1[C@@]13O[C@@]1(C[C@@H](C)[C@H]3OC(C)=O)[C@H]1O[C@@]21C | i
COc1cccc(-c2ccc(C(=O)N3CCC(NC(=O)c4ccc(C(F)(F)F)cc4)CC3)cc2)c1 | i
COc1ccccc1CN1C(=O)c2cc3sccc3n2CC1(C)C(=O)NC1CCCCC1 (stereo unspecified) | i
COc1cc(C(N)=O)nc(-c2ccccn2)c1O | i
CC(=O)Nc1c2n(c3ccc(F)cc13)CC(C)(C(=O)NC1CCCCCC1)N(CCN(C)C)C2=O (stereo unspecified) | i
OC[C@H](Cc1ccccc1)Nc1nc(Oc2ccc3c(c2)CCC3)nc2c1ncn2Cc1ccc(-c2ccccc2)cc1 | +
O=C(Cc1ccccc1F)Nc1cnc(-c2cccnc2)nc1 | i
CC1(C(=O)NC2CCCCC2)Cc2ccccc2C(=O)N1Cc1ccc(F)cc1 (stereo unspecified) | i
CCC1c2ccc(C)n2CCN1C(=O)Nc1ccccc1Br (stereo unspecified) | i
COc1cccc(-c2cc(NCc3ccc4c(c3)OCO4)nc(N)n2)c1 | +
CNC(=O)c1c(F)cccc1Nc1nc(Nc2cc3c(cc2OC)CCN3C(=O)CN(C)C)nc2[nH]ccc12 | i
CC(C)Cn1c(=O)c2ccccc2n2c(-c3ccc(Br)cc3)nnc12 | i
O=C(c1cc(Br)cn2ccnc12)N1CCCC1 | i
COc1ccc(-c2nc3c(c(=O)[nH]2)CCN(C(=O)CSc2ccccc2)C3)cc1 | i
Cc1ccc(C2c3cccn3-c3sc4c(c3CN2C(=O)Nc2ccccc2F)CCCC4)cc1 (stereo unspecified) | i
CN(C)C/C=C(/c1ccc(Br)cc1)c1cccnc1 | +
Cc1cc2c(cc3n2CC(C)(C(=O)NC2CCCCCCC2)N(CCCN2CCOCC2)C3=O)o1 (stereo unspecified) | i
C=C1C(=O)O[C@H]2CC(=C)[C@H]3CC[C@@](C)(O)[C@@H]3CC12 (stereo partly specified) | +
CC1(C)CC[C@]2(C(=O)O[C@@H]3O[C@H](CO)[C@@H](O)[C@H](O)[C@H]3O)CC[C@]3(C)C(=CCC4[C@@]5(C)CC[C@H](O[C@@H]6O[C@H](C(=O)O)[C@@H](O)[C@H](O)[C@H]6O)C(C)(C)C5CC[C@]43C)C2C1 (stereo partly specified) | i
SMILES | Methyltransferases
COc1ccc(NS(=O)(=O)c2ccc3c(c2)n(C)c(=O)n3C)cc1 | i
Cc1cccc(-c2nn3c(c2-c2ccnc4ccc(C(N)=O)cc24)CCC3)n1 | i
CCCCCCCOc1cc2c(cc1/C(C)=C/c1ccc(C(=O)O)cc1)C(C)(C)CCS2(=O)=O | +
CCOC(=O)c1cc2n(n1)CC(C)(C(=O)NCc1ccccc1OC)N(c1cccc(F)c1)C2=O (stereo unspecified) | i
O=C(Nc1ccccc1)c1cc([N+](=O)[O-])ccc1Cl | i
COc1ccc(C)cc1NC(=O)Cn1c(=O)c2ccc(Cl)cc2n2nncc12 | i
COc1ccc(C(=O)Nc2ccc3c(c2)CN(CCc2ccccc2)C(=O)C(C)O3)cc1OC (stereo unspecified) | i
CC1CC(C)CN(S(=O)(=O)c2ccc3c(c2)oc(=O)n3CC(=O)N2C(C)CCCC2C)C1 (stereo unspecified) | i
O=C(O)Cc1cccc(-c2cc(CCCCCCc3ccc(O[C@H]4O[C@H](CO)[C@@H](O)[C@H](O)[C@@H]4O)c(-c4cccc(CC(=O)O)c4)c3)ccc2O[C@H]2O[C@H](CO)[C@@H](O)[C@H](O)[C@@H]2O)c1 | i
Cc1ccc(-c2n[nH]n3c2nc(=O)c2ccc(C(=O)NCc4ccc(F)cc4)cc23)cc1 | i
COC(=O)CNC(=O)NCCc1ncc(C)n1C1CCCC1 | i
CCO[C@H]1CN(C2CCN(c3ccc4c(c3)CCC4)CC2)C[C@@H]1O | i
CCN1CCN(C(=O)c2ccc(-c3nnc4ccc(NC(=O)C5CC5)cn34)cc2)CC1 | i
Cc1cccc(-c2nnn3c2nc(NCC2CCCO2)c2ccccc23)c1 (stereo unspecified) | i
O=C(NCCN1CCCC1)c1cc(-c2ccc(CN3CCOCC3)cc2)nc2ccc(F)cc12 | i
O=C(/C=C/c1ccccc1)OC[C@H]1O[C@@H](OC(=O)c2cc(O)c(O)c(O)c2)[C@H](O)[C@@H](O)[C@@H]1O | +

Screening results from PubChem.
